A selection: hits, their analogues and other compounds. The true share with any hit is near 2.7%.
GSIS activator: GLuc luminescence reporter in INS-1E cells, primary screen for activators of glucose-dependent secretion of insulin | INS-1E GLuc reporter insulin secretion, 2-3 h | activation, % at 16.6 µM | 370,000 tested, 0.61% active;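 active means lowest replicate activation of at least 40%, so every replicate reaches that level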;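 further: 0% = median of neutral control wells and 100% = median of IBMX positive control wells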
MITF act: activators of MITF-driven TRPM1 promoter reporter, primary screen, cell-based, SK-MEL-5, luciferase, single point | SK-MEL-5 TRPM1-promoter luciferase, 24 h; % of positive control, neutral wells = 0 | activation, % at 12.5 µM | 300,000 tested, 0.75% active;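 active means mean activation of at least 80% with every replicate also reaching 80%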;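 further: 0% = neutral control wells and 100% = parthenolide positive control wells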
Env fusion inh: inhibitors of HIV-1 Env-driven cell-cell fusion, primary screen, HeLa-JRFL effector, CEM21 target cells, luciferase; 360,000 tested, 1.1% active; inhibition, % at 12.3 µM; AID 651610, 2012;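 active means mean replicate inhibition score of at least 50 and every replicate individually at or above 50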;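 further: 0% = plate neutral controls and 100% = maraviroc near 300 nM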
CFTR F508del cor: F508del CFTR correction, initial screen, CFBE line, single point. CFBE cells, YFP halide quenching; stimulated with forskolin plus potentiator P3; % fluorescence drop versus neutral controls. 350,000 tested, 0.36% active. activity (quench increase), % at 7.58 µM;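 active means mean added fluorescence quench of at least 8% versus neutral control, with both replicates also reaching 8%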;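 further: cells transiently co-express mutant CFTR-F508del with the halide-sensitive YFP; corrector assay measuring rescue of mutant channel to the surface after 24 h compound exposure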
Wnt bcat act: Wnt/beta-catenin pathway activators, primary screen, cell-based, plate reader, single point | Wnt/beta-catenin reporter cell assay, activator | activation, % at 9.35 µM | 300,000 tested, 1.2% active | AID 743398, 2014; in the data active means activation above about 30%, passing the limit was not always enough;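 further: 0% = neutral control wells and 100% = positive control wells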
The depositor's hits bear a star; · = not tested or not shown; [ ] = another dose, or the depositor's remark.

SMILES	GSIS activator	MITF act	Env fusion inh	CFTR F508del cor	Wnt bcat act
CCCC#Cc1ccc2c(c1)O[C@H](CN(C)S(=O)(=O)c1cccc(F)c1)[C@@H](C)CN([C@H](C)CO)S2(=O)=O	-10.9	·	11.1[16.7 µM]	-2.5	·
COCCNC(=O)c1ccc2c(Cl)c3c(nc2c1)CCC3	·	100.0*	-30.6	-2.8	35.9*
COCc1c(C(=O)OCC(=O)N2c3ccccc3CC2C)oc2ccccc12 (stereo unspecified)	·	·	-17.5	·	-1.8
CN(C)/C=C/C(=O)c1ccc(Cl)cc1Cl	6.3	6.5	19.9	1.7	0.4
CC(C)C#Cc1ccc2c(c1)O[C@H](CN(C)Cc1ccncc1)[C@H](C)CN([C@@H](C)CO)S2(=O)=O	2.1	·	-7.4[16.7 µM]	1.8	·
COc1ccc2cc(-c3ccccc3)c(=O)oc2c1	-4.3	35.5	-109.5	1.0	41.7*
COc1ccc(-c2csc(N(Cc3ccco3)C(=O)c3cccs3)n2)cc1	-1.4	-3.4	-2.5	2.1	40.5*
CNC[C@H]1Oc2ccc(NS(=O)(=O)c3ccc(Cl)cc3)cc2CC(=O)N([C@@H](C)CO)C[C@@H]1C	-3.1	·	·	-2.9	·
COc1ccc(N=C(C)C2=C(O)c3ccccc3C2=O)cc1	-4.9	10.5	-67.0	·	57.6*
CCCCn1cnc2c(c(CC#N)nn2-c2ccccc2)c1=N	-3.9	-8.5	-32.6	9.4*	-2.1
CC(C)OP(=O)(Nc1cccc2ccccc12)OC(C)C	1.2	-4.1	94.3*	-1.0	66.9*
Cc1noc(C)c1NC(=O)N(C)C[C@H]1Oc2cc(C#CCC3CCCC3)ccc2S(=O)(=O)N([C@@H](C)CO)C[C@@H]1C	-3.7	·	·	10.1*	·
C=CCN(Cc1ccc(OC)c(OC)c1)C(=O)c1cc2cc(F)ccc2[nH]1	9.5	0.1	76.1*	1.9	1.9
O=C(NN1C(=O)C2C3c4ccccc4C(c4ccccc43)C2C1=O)C1CC1 (stereo unspecified)	-3.1	-4.7	-8.3	-0.4	50.7*
CC(=O)OC1c2ccccc2C(=O)N1c1ccccc1C (stereo unspecified)	·	4.9	77.3*	-0.3	-1.1
CCOC(=O)c1cnn(-c2ccccn2)c1N	26.4	102.3*	·	·	·
CCC(=O)N1[C@H](CO)[C@@H](c2ccccc2)C12CN(CCC(F)(F)F)C2	14.5	·	·	-5.9	·
Cc1ccc(S(=O)(=O)N(C)C[C@@H]2OCc3ccccc3-c3c(n(C)c4ccccc34)C(=O)N([C@H](C)CO)C[C@@H]2C)cc1	-16.6	·	95.0*	2.3	-3.0
CCOc1ccc(N/C(C)=C/C(=O)c2ccc3c(c2)OCCO3)cc1	3.1	60.9	-12.0	-0.4	46.5*
C[C@@H]1CN([C@@H](C)CO)C(=O)c2cc(-c3cccc(F)c3)cnc2O[C@H]1CN(C)C	14.4	·	-10.6[16.7 µM]	-1.9	·
COc1cccc(-n2cnc3sc(-c4ccccc4)cc3c2=O)c1	-5.5	101.1*	-5.0	-1.6	24.2
CC(=O)Oc1cc(C(=O)OCC(=O)NC23CC4CC(CC(C4)C2)C3)cc(OC(C)=O)c1OC(C)=O	-3.8	2.5	·	10.1*	-3.0
CCCCCCCCCCOC(=O)Cn1c(COc2ccccc2OC)[n+](C)c2ccccc21	178.7*	·	86.3*	-3.1	-7.8
COc1ccc(CCN(C)c2ncnc3sccc23)cc1OC	20.4	-1.4	25.3	0.6	0.7
COc1ccc(C(=O)Nc2nnc(-c3cccs3)s2)cc1	71.8*	-15.2	·	·	·
SMILES	GSIS activator	MITF act	Env fusion inh	CFTR F508del cor	Wnt bcat act
CCOc1ccc(-c2nnc(-c3ccccc3)o2)cc1	·	2.4	·	·	·
O=C(CSc1nc(-c2ccco2)cc(C(F)(F)F)n1)Nc1ccccc1C(F)(F)F	·	-0.4	74.4*	·	0.8
COc1ccc(S(=O)(=O)N[C@@H]2CC[C@@H](CC(=O)NCCc3ccncc3)O[C@@H]2CO)cc1	11.9	·	57.6*[16.7 µM]	-0.5	·
O=C(CSc1nc2ccccc2c(=O)[nH]1)Nc1cccc([N+](=O)[O-])c1	-2.1	6.1	63.1*	-0.9	-1.5
O=C1C(=Cc2cccn2-c2ccccc2)C(=O)c2ccccc21	71.8*	5.3	16.0	·	1.4
Cc1cc(=O)[nH]c(N/N=C/c2sccc2C)n1	20.8	0.4	-23.9	·	2.0
COc1cccc(CN(C)C[C@@H]2OCc3cn(nn3)CCCC(=O)N([C@H](C)CO)C[C@H]2C)c1	0.4	·	1.6[16.7 µM]	0.8	·
O=C(NCCN1CCCCC1)[C@H]1[C@H](CO)[C@H]2Cn3c(cccc3=O)[C@H]2N1Cc1ccccn1	8.7	·	-10.3[16.7 µM]	·	·
O=C(CCC(=O)N1CCOc2ccc(Cl)cc21)N1CCN(c2ccccn2)CC1	-28.4	·	18.3	8.3*	-6.7
